Several values for one entry are separate records, joined by “and”; a condition that tells them apart may be missing. Equal entries are not always repeated. This is part of a sample that, as a whole, favours compounds with a hit. Of some 83,000 tested, about 20% had one in any assay.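 Activity criterion: percent growth below 10, measured after cells in 96-well plates were exposed to a single compound concentration for 48 hours.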 Values without a mark were called inactive. Activity calls are given as the source filed them.

Holding throughout (assay): NCI-60 one-dose screen, 48 h (100 = growth as untreated, 0 = no growth, -100 = all killed)
What all share (details): 10 µM unless noted

Assay [1] has as its system HCT-15 colon.
Assay [2] deals with HT29 colon.
Assay [3] deals with SNB-75 CNS.
Assay [4] deals with SNB-19 CNS.
Assay [5] deals with U251 CNS.
Assay [6] concerns PC-3 prostate.
Assay [7] deals with SK-MEL-5 melanoma.
The test system of assay [8] is UACC-62 melanoma.
The subject of assay [9] is LOX IMVI melanoma.
The test system of assay [10] is SK-MEL-28 melanoma.

With `FC(F)(F)c1cc2c(Cl)ncnc2n1CCC1CCOCC1`, the growth in assay [1] was -37.7% (active); in assay [2], 48.5%; in assay [3], -91.1% (active); in [4], -99% (active); in assay [5], -14.4% (active); in assay [6] it was 2.75% (active). Also, the growth was -83.7% (active) in [7], -34.5% (active) in [8], -97% (active) in [9] and -0.403% (active) in assay [10].
Regarding `CN1CCN(C(=O)Oc2cc3c(c4ccccc24)[C@H](CCl)CN3C(=O)c2cc3cc(OCCCN4CCC4)ccc3[nH]2)[C@H]2CSSC[C@H]21`, the growth in [1] was -1.96% (active); in assay [2] it was -1.25% (active); in [3], -77.2% (active); in assay [4] it was -15% (active); in assay [5] it was 6.86% (active); in assay [6] it was -8.67% (active). Moreover, the growth is -21.2% (active) in [7], -81.9% (active) in assay [8], -23.9% (active) in assay [9] and -51.1% (active) in assay [10].
`CCCn1c(NC(=O)c2cccc(C(N)=O)c2)nc2ccc(CN3CCCCC3)cc21`: the growth in assay [1] was 67.1%; in [2], 91%; in assay [3], 128%; in assay [4], 111%; in assay [5], 106%; in [6], 63.2%. In addition, the growth is 102% in assay [7], 113% in [8], 93.4% in assay [9] and 106% in assay [10].
For `O=C(CSc1nc2c(c(=O)[nH]1)CCCC2)Nc1ccccc1C(=O)O`, the growth was 98.3% in [1]; 105% in [2]; 125% in [3]; 99.7% in assay [4]; 103% in [5]; 106% in assay [6]. In addition, the growth in assay [7] was 99.3%; in [8], 96.1%; in assay [9], 101%; in assay [10], 112%.
Consider `O=C1/C(=C/c2cnc(-c3ccccc3)s2)SC(=S)N1Cc1ccc2c(c1)OCO2`, for which the growth was 81.2% in assay [1]; 111% in assay [2]; -30.1% (active) in assay [3]; 16.7% in assay [4]; 42% in [5]; 97.9% in assay [6]. For the same compound, the growth in assay [7] was 96.9%; in assay [8] it was 61.5%; in [9], 66.6%; in assay [10] it was 103%.
On to `Cc1ccc(C(=O)Nc2cccc(C(=O)NC(=S)Nc3ccc(S(N)(=O)=O)cc3)c2)cc1`, for which the growth in assay [1] was 80.5%; in assay [2], 85.1%; in assay [3], 50.5%; in [4], 83.1%; in assay [5], 84.4%; in assay [6] it was 78.9%. The growth is 49.8% in [7], 69.4% in assay [8], 78.8% in [9] and 79.8% in assay [10].
For `O=C(CSc1nc2sc3c(c2c(=O)n1-c1ccc(Cl)cc1)CCCC3)NNC(=O)c1ccc(Br)cc1`, the growth in assay [1] was 73.9%; in [2] it was 100%; in [3], 82.7%; in [4] it was 24.8%; in assay [5], 26.6%; in assay [6], 71.8%. Moreover, the growth in [7] is 74.2%; in assay [8], 36.6%; in [9] it was 52.1%; in [10] it was 78.8%.
For `CCOC(=O)c1ccc(NC(=S)NC(=O)c2cccc(NC(=O)c3ccc(C)cc3)c2)cc1`, the growth was 75.3% in [1]; 82.5% in assay [2]; 73% in [3]; 49.4% in assay [4]; 2.07% (active) in assay [5]; 77.5% in [6]. Moreover, the growth in assay [7] is 85.8%; in [8], 74.9%; in assay [9] it was 51.9%; in [10], 85.2%.
In the case of `COc1cc(CNC(=O)C[C@H](C)CCC=C(C)C)ccc1OCc1cn(-c2ccc(Cl)cc2Cl)nn1`, the growth in assay [1] is 79.6%; in assay [2] it was 82.3%; in [3], 7.99% (active); in assay [4], 50%; in assay [5], 54.4%; in [6], 85%. The growth in assay [7] was 60.4%; in assay [8], 65.6%; in assay [9] it was 80.7%; in assay [10], 96.3%.
On to `CC(=O)c1ccc2c(N)c(C(=O)Nc3ccc(C(F)(F)F)cc3)sc2n1`, for which the growth in assay [1] is 40.7%; in assay [2] it was 82.2%; in assay [3], 84.7%; in [4] it was 67.9%; in assay [5], 72.6%; in assay [6] it was 70.2%. In addition, the growth is -5% (active) in [7], 59.7% in assay [8], 37.8% in assay [9] and 87.2% in assay [10].
Turning to `Cc1cnc2ccc(Oc3ccccc3-c3ccccc3)nn12`, the growth in assay [1] is 103%; in [2], 108%; in assay [3] it was 126%; in assay [4], 99.7%; in assay [5] it was 100%; in assay [6], 105%. For the same compound, the growth is 107% in assay [7], 101% in assay [8], 97.9% in assay [9] and 113% in [10].
As for `CCCSc1nnc(-c2sc3nc4ccccc4n3c2C)o1`, the growth in [1] is 99.2%; in assay [2] it was 110%; in assay [3] it was 95.6%; in assay [4], 99.8%; in [5], 113%; in [6], 105%. The growth is 98.5% in assay [7], 94.5% in assay [8], 113% in [9] and 110% in assay [10].
As to `COc1ccc(/C=C/C(=O)c2ccc(OC)c(S(N)(=O)=O)c2)c(C(F)(F)F)c1`, the growth is -52% (active) in [1]; 6.34% (active) in [2]; 37.6% in assay [3]; -28.6% (active) in assay [4]; -64.7% (active) in [5]; 11.2% in assay [6]. Moreover, the growth in [7] was 18.9%; in [8], 30.6%; in assay [9] it was -93% (active); in assay [10], 35.5%.
For `CN(CCSSCCN1CCOCC1)C(=O)Oc1cc2c(c3ccccc13)[C@H](CCl)CN2C(=O)c1cc2cc(OCCCN3CCC3)ccc2[nH]1`, the growth in [1] is -49.3% (active); in [2], -40.5% (active); in [3], -46% (active); in [4], -100% (active); in assay [5] it was -60.3% (active); in assay [6], -21.9% (active). Moreover, the growth in assay [7] was -89.6% (active); in assay [8] it was -72.7% (active); in assay [9] it was -73% (active); in assay [10], -58% (active).
As for `Cc1[nH]nc2ccc3nc(-c4cn[nH]c4C(F)(F)F)c4c(c3c12)CCCC4`, the growth in assay [1] was -4.58% (active); in assay [2], 5.08% (active); in assay [3], -9.8% (active); in [4] it was 3.47% (active); in [5] it was 7.24% (active); in [6], 4.97% (active). The growth in assay [7] is -51.2% (active); in assay [8], -57.3% (active); in assay [9], -39.9% (active); in assay [10], -20.1% (active).
In the case of `CN1CCN(C(=O)CCN(C(=O)Oc2cc3c(c4ccccc24)[C@H](CCl)CN3C(=O)c2cc3cc(OCCCN4CCC4)ccc3[nH]2)[C@H]2CCSSC2)CC1`, the growth in assay [1] was -37% (active); in assay [2], -69.8% (active); in assay [3], -58.5% (active); in assay [4], -50.7% (active); in assay [5], -65.9% (active); in assay [6] it was -65% (active). In addition, the growth in assay [7] was -93.7% (active); in assay [8], -81.9% (active); in assay [9], -71.8% (active); in assay [10], -89.2% (active).
As for `CS(=O)(=O)Nc1cccc(-n2cnc3cc(-c4ccc(O)cc4)ccc32)c1`, the growth in [1] is 30.9%; in [2] it was 16%; in [3] it was 53.8%; in assay [4], 25.4%; in assay [5], 26.2%; in assay [6] it was 45.8%. Moreover, the growth was 19.7% in assay [7], 26.3% in [8], 41.9% in assay [9] and 63.2% in [10].
Take `Cc1cccc(-c2ccccc2Oc2ccc3nnc(Cl)n3n2)c1`: the growth in assay [1] was 99.6%; in assay [2], 107%; in assay [3], 89.4%; in assay [4], 97.8%; in [5] it was 94.6%; in assay [6], 103%. The growth in assay [7] was 98.5%; in assay [8], 96.8%; in assay [9], 93.7%; in assay [10], 107%.
For `CC(=O)Nc1cccc(-n2c(COc3ccc(I)cc3)nc3ccccc32)c1`, the growth in assay [1] is 69.6% and 108%; in assay [2] it was 105% and 119%; in assay [3], 57.8% and 93.3%; in [4] it was 93.5% and 103%; in [5], 81.8% and 105%; in assay [6], 63.3% and 107%. In addition, the growth in assay [7] is 74.1% and 104%; in assay [8] it was 61.4% and 97.8%; in assay [9], 85.3% and 107%; in assay [10], 107% and 116%.
On to `COc1cccc(-c2ccc(/C=N/NC(=O)c3[nH]c4ccc(Br)cc4c3-c3ccccc3)s2)c1`, for which the growth in assay [1] was 3.37% (active); in assay [2], -32.2% (active); in [3] it was 36.8%; in [4], 11.7%; in [5], -23% (active); in [6] it was 23.7%. Besides, the growth in assay [7] was -60.9% (active); in assay [8], -17.1% (active); in assay [9] it was 4.04% (active); in assay [10], 8.82% (active).
On to `COc1ccc2[nH]c(=O)cc(-n3ncc(C(=O)/C=C/c4cc(OC)c(OC)c(OC)c4)c3C)c2c1`, for which the growth in [1] is -27.1% (active); in assay [2], -27.4% (active); in assay [3], 32.2%; in assay [4] it was 19.8%; in assay [5], -67.4% (active); in assay [6], 7.18% (active). Moreover, the growth in [7] is -93.9% (active); in [8], -69.5% (active); in assay [9], -85.6% (active); in [10], -77.1% (active).
Regarding `O=C(c1ccc(Cl)cc1)C1[C@H](c2ccccc2Cl)[C@@H](c2ccccc2)NC12C(=O)Nc1ccccc12` (stereo not given in full), the growth in [1] was -25.8% (active); in assay [2], -71.7% (active); in [3] it was -4.03% (active); in assay [4] it was 7.09% (active); in [5] it was -26.4% (active); in [6], -3.66% (active). In addition, the growth in assay [7] is -97.1% (active); in assay [8] it was -73.3% (active); in assay [9] it was -97.9% (active); in assay [10] it was -57.3% (active).
For `COc1ccc2ccccc2c1/C=C1\SC(=Nc2ccc(O)cc2)NC1=O`, the growth is 4.61% (active) in [1]; 0.351% (active) in assay [2]; 77.7% in assay [3]; 24.5% in assay [4]; 5.13% (active) in assay [5]; 21.5% in assay [6]. The growth is -53.6% (active) in assay [7], 16.4% in assay [8], -3.89% (active) in assay [9] and 52.7% in assay [10].
On to `COc1ccc(NC(=O)Nc2nc3ccc([N+](=O)[O-])cc3s2)cc1`, for which the growth is 9.87% (active) in assay [1]; 58.1% in [2]; 62.3% in assay [3]; 14.6% in assay [4]; 0.863% (active) in assay [5]; 10.5% in [6]. For the same compound, the growth was -70.7% (active) in [7], 36.2% in assay [8], 33.8% in assay [9] and 47.7% in assay [10].
`O=C(Cn1c(-c2ccccc2)nc2ccccc21)N=Nc1c(O)[nH]c2ccc(Br)cc12`: the growth was 1.07% (active) in [1]; -33.1% (active) in assay [2]; -62.4% (active) in [3]; -35.5% (active) in assay [4]; -12.6% (active) in assay [5]; 9.01% (active) in assay [6]. The growth in [7] was -50.2% (active); in assay [8], -39.7% (active); in assay [9] it was -24.7% (active); in [10], -65.4% (active).
